Results taken from PubChem BioAssay AID1347070 (National Center for Advancing Translational Sciences (NCATS), 2019).
Among all 94,000 compounds or so, about 20 (0.02%) were called active. Roughly 1% stayed inconclusive and do not appear here. These entries were drawn from the full list. A number with no mark means an inactive call. The call rests on the fitted dose curve; in most records, active means well fitted activation curve with a large enough effect; inconclusive means small, poorly fitted or top-dose-only effect; inactive means flat fitted curve, though single readings scatter.

assay: qHTS of alpha-syn Inhibitors: NCGC Sytravon Library Screen; further: 0% is about no effect; details: S. cerevisiae alpha-synuclein toxicity rescue, BacTiter-Glo growth, 24 h; series mostly up to 46.1 µM; growth rescue (activation): at the top concentration
Excerpt: The goal of this project is to identify new chemical probes capable of reversing the toxicity associated with the Parkinson disease-related protein, alpha-synuclein. Compounds will be selected on their ability to restore growth in yeast cells expressing toxic levels of alpha-synuclein. These compounds will provide a complementary approach to deciphering the tangled mechanisms of toxicity and protection that we have uncovered through genome-wide genetic screens and are beginning to uncover in a large-scale proteomics analysis with mass spectroscopy. To this end, a miniaturized assay was developed to be screened against the Molecular Libraries Small Molecule Repository (MLSMR) to discover alpha-synuclein inhibitors. […] The phenotype of interest will be that of an Activator and this screen is run against the NCGC Sytravon Library collection. NIH Chemical Genomics Center [NCGC] NIH Molecular Libraries Probe Centers Network [MLPCN] MLPCN Grant: NS060957 Assay Submitter (PI): Susan Lindquist, Whitehead Institute/MIT
Dispense 2.5 microL yeast galactose medium per 1536-well plate, pin compound, dispense 2.5 microL alpha-synuclein expressing yeast in galactose medium at OD600=0.02 (pregrown in raffinose medium to mid-log phase) per well, incubate for 24 hr at 30 deg C, and cell growth will be measured using 5 microL of Bactiter/Glo reagent to entire plate and read using Luminescence Protocol in ViewLux.

SMILES | growth rescue (activation) [%]
CCOC(=O)c1sc(NC(=O)c2sc(C)nc2C)nc1C | -1.28
CCN(CC(=O)NCCc1ccccc1)S(=O)(=O)c1ccccc1 | 17.5
CCc1ccccc1OCC(=O)Nc1ccc2c(c1)OCCO2 | 3.32
CCN(CC)CCn1c2c(c(SCC(=O)Nc3ccc(C(C)C)cc3)nc1=O)CCC2 | 8.84
CCC(=O)c1ccc(OCC(=O)N(CC)CC2COc3ccccc3O2)cc1 (configuration not stated) | 6.47
CC(=O)Nc1ccc2nc(NC(=O)CS(=O)(=O)c3ccc(F)cc3)sc2c1 | -3.04
COc1ccc(NC(=O)CCC(=O)Nc2cc(OC)c(NC(=O)c3ccco3)cc2OC)c(OC)c1 | 9.61
COc1cc(NC(=O)CN(C)S(=O)(=O)c2ccc3nc(C)sc3c2)cc(OC)c1 | 2.95
CCCCn1c(SCC(=O)N2CCOCC2)nc2c1c(=O)n(C)c(=O)n2C | -3.16
CSc1nnc(C2CCCN(CC(=O)Nc3ccccc3N3CCOCC3)C2)n1C(C)C (configuration not stated) | 9.2
Cc1cc2cc3n(c2nn1)N=C(Cl)CC3 | -2.87
CCOc1ccc(-c2n[nH]c(C)c2-c2ccccn2)c(O)c1 | -4.58
O=C(Nc1cc(F)ccc1F)c1ccc2c(=O)n3c(nc2c1)CCC3 | -5.44
COc1ccc(NC(=O)CC2C(=O)NC3CCCCC3N2C(=O)c2ccc(F)cc2)cc1 (configuration not stated) | 5.79
O=C(Nc1ccc(F)c([N+](=O)[O-])c1)C1CCCO1 (configuration not stated) | 9.96
CCOC(=O)c1[nH]cnc1C(=O)Nc1ccccc1C | -6.47
O=C(c1ccccc1)N1CCN(C(=O)c2cc3nc(-c4ccccc4)cc(C(F)(F)F)n3n2)CC1 | 9.69
O=S(=O)(Nc1ccccc1Br)c1cccs1 | 5.51
O=C(Nc1ccccc1C(=O)N1CCCCC1)c1ccco1 | 7.96
COc1cccc(N2CC(NS(=O)(=O)c3cccs3)CC2=O)c1 (configuration not stated) | 1.66
Cc1cn([C@H]2C[C@H](O)[C@@H](CNC(=O)[C@H](N)Cc3cccnc3)O2)c(=O)[nH]c1=O | 3.32
COC(=O)c1cc(OCC(=O)NC2CCCc3ccccc32)cc(C(=O)OC)c1 (configuration not stated) | 4.38
O=C(Cc1ccccc1)NNC1CC(=O)N(c2ccc(Br)cc2)C1=O (configuration not stated) | -7.94
CCOC(=O)C1=C(c2ccccc2)NC(=S)NC1c1ccc(Cl)cc1 (configuration not stated) | 6.93

SMILES | growth rescue (activation) [%]
COc1ccc(-n2c(-c3ccc(Cl)cc3)n[nH]c2=S)c(OC)c1 | 2.94
COc1ccc(CC(=O)NC(C)CCc2ccccc2)cc1 (configuration not stated) | 10.7
C/C(CC(=O)NC(C)c1ccccc1)=N\NC(N)=S (configuration not stated) | 5.9
CN(C)c1ccc(C(=S)N2CCN(C(=S)Nc3ccc(Cl)cc3)CC2)cc1 | -0.752
CCCOc1ccc(/C=N/NC(=O)C2CC2)c(OCCC)c1 | 8.78
CCOC(=O)Cc1ncccc1C(=O)Nc1ccc(OC)cc1 | 6.95
COc1ccc(CN2C(=O)C(CC(=O)NCCCCc3ccccc3)CC(C(=O)N3CCOCC3)=C2C)cc1 (configuration not stated) | 1.23
CCOC(=O)c1c(NC(=O)COC(=O)c2ccc(S(=O)(=O)C(F)F)cc2)sc(C(=O)N(C)C)c1C | -5.95
CC(=O)Nc1ccc(C(=O)NNC(=O)CCCCC(=O)NNC(=O)c2ccc(NC(C)=O)cc2)cc1 | -13.9
O=C(O)CC12CC3CC(C1)CC(n1ncc(NCc4ccc(F)cc4)c(Cl)c1=O)(C3)C2 | 0.767
CCOc1cc2c(Cl)ncnc2c(OCC)c1OCC | -10.8
COc1ccc(N2CCN(C(=O)[C@@H](NC(=O)c3cc(OC)cc(OC)c3)C(C)C)CC2)cc1 | 6.27
O=C(NCCOc1ccccc1)c1ccccc1F | -4.85
O=C(CSc1nnc(CN2CCCC2)n1-c1ccc(F)cc1)c1ccc2c(c1)OCO2 | -7.99
C[C@H]1CN(c2ccc(Br)cc2)C(=O)[C@@H]1CC(=O)Nc1ccc(Br)cc1 | -0.722
COC(=O)CNC(=O)c1cc(-c2ccncc2)nc2ccccc12 | -6.59
O=C(NC1CCCC1)c1cc(-c2ccccc2)on1 | 12.5
CCOc1ccc(C(CC(=O)O)n2cnnn2)cc1OC (configuration not stated) | -9.12
COCCN(Cc1nc(-c2ccc(C(F)(F)F)cc2)no1)C(C)C | 0.309
CC(Nc1nc(C(F)(F)F)nc2ccccc12)c1cccs1 (configuration not stated) | -25.6
CCc1noc(C)c1C(=O)OCC(=O)c1ccc(NC(=O)CC(C)C)cc1 | 13.9
CCc1nc2c(=O)[nH]cnc2o1 | 2.78
CN(Cc1ccc(F)cc1Cl)S(=O)(=O)c1cccs1 | 10.8
O=C(OCC(=O)N1CCCCCC1)c1cccc(Cl)c1Cl | 4.74

SMILES | growth rescue (activation) [%]
O=C(CN1CCCCC1)NC(=O)Nc1ccccc1F | -14.9
Cc1ccc(O)c(NC(=O)c2cc(-c3ccco3)on2)c1 | -16.3
CCOC(=O)Cc1cc(=O)[nH]c(/N=C(\N)Nc2ccc(OC)cc2)n1 | -4.69
COc1ccccc1N(C)C(=O)c1cc(S(=O)(=O)N2CCc3ccccc32)cn1C | 6.55
COc1ccc(-c2ccc3[nH]c4c(c3c2)CCN2C[C@H]3[C@H](C)ON(C)[C@H]3C[C@@H]42)cc1 | -9.12
CC(=O)Nc1ccccc1NC(=O)c1cc(C)cc(C)c1 | 4.72
O=C(COC(=O)Cc1ccc(Cl)cc1Cl)NCc1ccco1 | 17.9
Cc1cc(=O)c2ccc(NC(=O)c3ccccc3)cc2[nH]1 | 0.927
Cc1cc2c3ccccc3[nH]c(=O)n2n1 | -10.2
COc1cccc(COC(=O)C2CCN(S(=O)(=O)c3cccs3)CC2)c1OC | 5.75
CSc1nc(-c2ccco2)nn1C(=O)c1ccccc1Cl | 6.42
COc1ccc(C=C2CCC3C(CCCC34OCCO4)C2=O)cc1 (configuration not stated) | -0.491
Cc1cccc(NC(=O)c2cc([N+](=O)[O-])ccc2N2CCN(C)CC2)c1 | -6.98
CCN(CCNC(=O)C1=C(C)C(=O)OC12CCC(C)CC2)c1ccccc1 (configuration not stated) | 14.2
CCCCN1C(=O)C(CC(=O)NC(c2ccccc2)c2ccccc2)CC(C(=O)N2CCOCC2)=C1C (configuration not stated) | 1.76
COCCn1c(C)cc(C(=O)COC(=O)/C=C/c2cccc(OC)c2)c1C | 4.85
C[C@@H]1CN([C@@H](C)CO)C(=O)c2cc(NS(C)(=O)=O)ccc2O[C@@H](C)CCCCO[C@H]1CN(C)C(=O)Nc1ccc2c(c1)OCO2 | -4.92
COc1ccc(C(=O)COC(=O)CNC(=O)c2cccs2)cc1Br | 13.6
Cc1ccccc1NS(=O)(=O)CCCCC(Cl)(Cl)Cl | 4.69
CC1CCN(C(=O)CCNC(=O)c2ccccc2)CC1 | 9.67
CC(C)CN(C(=O)COC(=O)c1ccc2ccccc2c1)c1c(N)n(Cc2ccccc2)c(=O)[nH]c1=O | -8.4
COc1ccc(/C=C(\NC(=O)c2ccccc2)C(=O)NCCN2CCOCC2)cc1OC | -13
Cc1ccc(SCCC(=O)Nc2cc(C)on2)cc1 | -5.87
Cc1onc(-c2ccccc2Cl)c1C(=O)OCc1nnc(-c2ccccc2)o1 | 14.1
